From PubChem BioAssay (Tox21)
Values joined by “and” are separate entries in the source; they are usually repeats but may differ in a detail not shown here. Identical values can stand only once. Results filed as inconclusive are left out. Active and inactive are the calls of the source. Calls come from the whole dose curve; as a rule, active = well fitted cell-killing curve with a large enough effect in the repeat runs; inconclusive = weak or mixed curves, or effect the other way; inactive = no such curve, though single readings can be large or run the other way.

Test: qHTS assay to identify small molecule antagonists of the sonic hedgehog signaling (Shh) pathway - cell viability counter screen (AID 1259367); note: nearly all actives have a fitted effect of over 55% in size
Conditions: NIH/3T3 Gli1-Luc viability, CellTiter-Fluor, 24 h; series mostly up to 92.4 µM; viability change, negative = cytotoxic: at the top concentration
Source text: National Center for Advancing Translational Sciences [NCATS]
NIH Chemical Genomics Center [NCGC]
U.S. Environmental Protection Agency [EPA]
National Institutes of Environmental Health Sciences [NIEHS]
National Toxicology Program [NTP]
U.S. Food and Drug Administration [FDA]
The sonic hedgehog (Shh) pathway is essential for normal embryonic development. Dysregulation of the Shh pathway can cause severe developmental defects in organs. Therefore chemicals that interfere with the pathway are potential developmental toxicants. A cell line designated 3T3Gli1-Luc (DMB/OARSA/CFSAN/FDA, Laurel, MD), a NIH/3T3 derived clone containing stably integrated Gli1-Luc reporter is used to detect chemical interference of the Shh pathway, by changes in the expression of the firefly Luc gene under the control of the Gli1 transcriptional response element. This cell line was used to screen Tox21 libraries for identifying and prioritizing the potential developmental toxicants that interfere Shh pathway. Conditioned medium-stimulated mode was used to screen for chemicals inhibiting Shh signaling. The cytotoxicity of the compounds was tested in parallel by measuring the cell viability using CellTiter-Fluor assay system (Promega, Madison, WI) in the same wells.
Tox21 Assay Protocol Summary:
3T3 Gli1-Luc cells were dispensed at 2,000 per well in 5uL of culture medium into white solid bottom 1536-well plates (Greiner Bio-One, Monroe, NC) using a Multidrop Combi (Thermo Scientific, Waltham, MA) dispenser. The assay plates were incubated at 37 C and 5% CO2 for 4hr, and then 23nL of compounds dissolved in DMSO and positive control were transferred using a Pintool station (Wako, San Diego, CA). The compound transfer was followed by the addition of 1ul conditioned medium or assay buffer using two separate tips of Flying Reagent Dispenser (FRD, Aurora Discovery, San Diego, CA). The assay plates were incubated at 37C and 5% CO2 for 24hr. For viability read, after 23hr of compound treatment, 1uL of CellTiter-Fluor reagent (Promega Corporation, Madison, WI) was added to each well of the assay plates using Flying Reagent Dispenser (FRD, Aurora Discovery, San Diego, CA) and incubated the assay plates at 37C for 1hr. The fluorescence signal was quantified using a ViewLux plate reader (Perkin Elmer, Shelton, CT).
% is set by controls: 0 for no effect and ±100 for the full control effect; potency is the fitted concentration of half-maximal effect.

SMILES	viability change, negative = cytotoxic	Potency
C[C@@H]1C[C@H]2[C@@H]3CCC4=CC(=O)C=C[C@]4(C)[C@@]3(F)[C@@H](O)C[C@]2(C)[C@@]1(O)C(=O)COC(=O)c1ccncc1	-4.42% [at 42.5 µM] (inactive)	–
Cc1ccccc1S(=O)(=O)O	2.7% (inactive)	–
CC(C)Nc1ccc(NC(C)C)c2c1C(=O)c1ccccc1C2=O	-0.61% [at 42.5 µM] (inactive)	–
Nc1ccc(N)c2c1C(=O)c1ccccc1C2=O	–	10.9 µM (active)
C=CC(=O)OCCOCCOCCOCCOC(=O)C=C	–	19.4 µM (active) and 27.1 µM (active)
CN(C)c1ccc(C(c2ccccc2)c2ccc(N(C)C)cc2)cc1	-16.2% (inactive)	–
CCC(CC)Nc1ccc(C)c(C)c1	-6.64% (inactive)	–
CCc1cc(C2=C(C(=O)O)N(c3ccccc3C(F)(F)F)S(=O)(=O)c3ccccc32)cc2c1OCO2	–	12.1 µM (active)
CC[N+]1(CC)CCC(=C(c2ccccc2)c2ccccc2)C1C (stereo not given)	24.9% [at 42.5 µM] (inactive)	–
NCCCN1CCOCC1	-1.85% (inactive)	–
OCCNCc1ccccc1	-0.463% (inactive)	–
C=C1C(=C/C=C2\CCC[C@]3(C)[C@@H]([C@H](C)/C=C/[C@@H](O)C4CC4)CC[C@@H]23)C[C@@H](O)C[C@@H]1O	-14.6% [at 42.5 µM] (inactive)	–
CC(=O)OC[C@H]1O[C@@H](n2ncc(=O)[nH]c2=O)[C@H](OC(C)=O)[C@@H]1OC(C)=O	7.46% [at 42.5 µM] (inactive)	–
CC1=CC=C(C(C)C)CC1	1.68% (inactive)	–
c1ccc(C(O[C@H]2CCCN(CCc3ccc4c(c3)OCO4)C2)c2ccccc2)cc1	0.689% [at 42.5 µM] (inactive)	–
NS(=O)(=O)c1ccc(N2CCCCS2(=O)=O)cc1	2.25% [at 42.5 µM] (inactive)	–
OC[C@H]1O[C@@H](OCCc2ccc(O)cc2)[C@H](O)[C@@H](O)[C@@H]1O	0.231% [at 42.5 µM] (inactive)	–
CC[N+](C)(CC)CCOC(=O)C(O)(c1ccccc1)C1CCCCC1 (stereo not given)	4.09% [at 42.5 µM] (inactive)	–
CCCCCCCCO[C@@H]1O[C@H](CO)[C@@H](O)[C@H](O)[C@H]1O	1.61% (inactive)	–
CN(C)CCN(Cc1ccccc1)c1ccccn1	-1.45% [at 42.5 µM] (inactive)	–

SMILES	viability change, negative = cytotoxic	Potency
C[N+](C)(C)CCOC(=O)CCC(=O)OCC[N+](C)(C)C	1.23% [at 42.5 µM] (inactive)	–
Cc1cc(C(=O)O)ccc1[N+](=O)[O-]	3.23% (inactive)	–
CCCCc1nc2cccnc2n1Cc1ccc(-c2ccccc2-c2nnn[nH]2)cc1	–	17.2 µM (active)
O=C(Cl)c1cc(C(=O)Cl)cc(C(=O)Cl)c1	0.318% (inactive)	–
CO[C@@H]1[C@H](OC(=O)/C=C/C=C/C=C/C=C/C(=O)O)CC[C@]2(CO2)[C@H]1[C@@]1(C)O[C@@H]1CC=C(C)C	-8.81% (inactive)	–
c1ccc(-c2ccccn2)nc1	1.37% (inactive)	–
CCCC(=O)Nc1ccc(O)c(C(C)=O)c1	2.45% [at 42.5 µM] (inactive)	–
O=C(O)c1ccc(S(=O)(=O)O)cc1C(=O)O	5.97% (inactive)	–
CC(=O)[O][Al][O]C(C)=O	8.43% (inactive)	–
CNCCCCOc1ccccc1Cc1ccccc1	-15.3% [at 42.5 µM] (inactive)	–
O=C(c1ccc(F)cc1)C1CCN(CCn2c(=S)[nH]c3ccccc3c2=O)CC1	-18% [at 42.5 µM] (inactive)	–
CC(C)(C)OCC1CO1 (stereo not given)	0.761% (inactive)	–
Cc1cccc(C)c1OCC(=O)N[C@@H](Cc1ccccc1)[C@@H](O)C[C@H](Cc1ccccc1)NC(=O)[C@H](C(C)C)N1CCCNC1=O	–	23.7 µM (active)
COc1cc2nc(N(C)CCCNC(=O)C3CCCO3)nc(N)c2cc1OC (stereo not given)	0.376% [at 42.5 µM] (inactive)	–
CCO[C@H](Cc1ccc(OCCc2ccc(OS(C)(=O)=O)cc2)cc1)C(=O)O	3.85% [at 42.5 µM] (inactive)	–
CCCn1cnc2c1c(=O)n(CCCCC(C)=O)c(=O)n2C	1.26% [at 42.5 µM] (inactive)	–
O=C(O)C1(C(=O)Nc2ccc(Cl)cc2Cl)CC1	4.54% (inactive)	–
CC(=O)NO	0.531% [at 42.5 µM] (inactive)	–
NCc1ccccc1Sc1ccccc1CO	-5.85% [at 42.5 µM] (inactive)	–
CN(C)CCN(Cc1ccc(Cl)cc1)c1ccccn1	-14.7% [at 42.5 µM] (inactive)	–
